Rows were chosen to be rich in hits. Some 12% of all compounds tested hit in one or more screens of this group.
m-calpain inh: calpain II (pig) inhibition. purified calpain II, fluorogenic peptide substrate, 30 min. inhibition, % at 16 µM. hit rate 0.37% among 220,000;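 active means inhibition above about 50%, limit read from the data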
Cl transport mod: modulates chloride dependent transport by human KCC2; KCC2 cells, thallium flux FluoZin-2 fluorescence; B-score of Tl+ flux slope (higher = more flux/activation; lower = inhibition) at 10 µM; hit rate 2.2% among 190,000; AID 1456;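 active means thallium flux slope and its plate-corrected score both differing from the plate sample mean at a set confidence after two filtering rounds, in either direction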;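 further: slope of fluorescence scaled to starting intensity during 10 to 20 s after thallium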
Lmaj promast: inhibitors of Leishmania major promastigote growth | Leishmania major promastigotes, resazurin fluorescence viability | inhibition, % at 10 µM | hit rate 9% among 200,000 | AID 1063; in the data active means inhibition above about 50%;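 further: promastigotes grown with compound for 44 hours at 28 °C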
ROMK primary: human ROMK K+ channel modulation, primary screen; Tet-inducible ROMK, thallium flux fluorescence; actives lie on both sides; B-score at 10 µM; hit rate 2% among 130,000; AID 1918;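 active means signal ratio slope over the read window, or its plate-corrected B-score, at least 3 SD from the plate mean, either direction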;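 further: B-score of the F/F0 ratio slope over 7 to 12 s after thallium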
Target sequence (P48048 whole entry, looked up): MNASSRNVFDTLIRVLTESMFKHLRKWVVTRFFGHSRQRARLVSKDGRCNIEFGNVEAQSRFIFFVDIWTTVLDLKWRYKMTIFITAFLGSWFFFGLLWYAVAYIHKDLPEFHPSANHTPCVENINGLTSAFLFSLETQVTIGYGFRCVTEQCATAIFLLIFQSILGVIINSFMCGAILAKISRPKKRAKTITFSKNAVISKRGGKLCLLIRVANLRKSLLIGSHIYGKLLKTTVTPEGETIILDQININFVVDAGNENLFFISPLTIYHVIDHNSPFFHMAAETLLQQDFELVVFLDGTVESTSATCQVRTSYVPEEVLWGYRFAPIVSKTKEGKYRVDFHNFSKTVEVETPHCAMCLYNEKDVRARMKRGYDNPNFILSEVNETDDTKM
WT yeast gro inh: growth inhibition of WT yeast, mitochondrial fusion screen; mitochondrial fusion phenotypic screen, WT strain; hit rate 2.1% among 190,000; inhibition, % at 10 µM; in the data active means inhibition above about 58%; tested in S. cerevisiae
* marks the source's active call; other numbers are inactive results; i = inactive; . = not tested or not shown.

SMILES	m-calpain inh	Cl transport mod	Lmaj promast	ROMK primary	WT yeast gro inh
CN=C(Nc1cc(Cl)ccc1Cl)SC1CC(=O)N(c2ccc(C(=O)OC)cc2)C1=O (stereo not given)	-18.6	.	34.1	.	69.3*
CCn1c(COc2ccccc2C)nnc1SCc1nc2ccccc2c(=O)[nH]1	22.8	-0.265	2.5	0.295	-4.7
COc1ccc(CCNC(=O)C2CCN(S(=O)(=O)c3cc(OC)ccc3OC)CC2)cc1	3.6	.	26.3	-0.241	-15.8
Cc1nnc(SC(C)C(=O)Nc2nccs2)s1 (stereo not given)	-23.5	0.716	2.6	-1.87	-14.3
Cc1ccc(Cn2ccc(NC(=O)c3cc(-c4ccc(F)cc4)on3)n2)cc1	0.5	.	39.9	0.375	-3.3
Cc1cc(N2CCC(C)CC2)nc2cccc(O)c12	-17.7	.	24.4	.	5.4
COc1cc(OC)c(NC2=NCCCCC2)cc1Cl	-49.3	0.482	0.1	.	8.7
CSc1ccc(S(=O)(=O)NCc2ccccc2C)cc1	1.5	0.109	0.8	-0.591	-12.6
COc1ccc(/C=C/C(=O)Nc2ccc(OC)nc2)cc1	-6.0	0.91	-2.5	0.513	10.7
COc1ccc(Br)c2oc(SC)cc(=O)c12	-14.8	-0.762	2.1	-0.0548	11.6
CC1(C)CC(NCc2ccc3c(c2)OCO3)CCO1 (stereo not given)	-1.0	-0.127	84.0*	.	7.7
CN(C)c1cccc(C(=O)OCC(=O)Nc2ccccc2Cl)c1	55.9*	-0.466	-7.2	-2.08	10.6
O=C(CN(c1cccc(C(F)(F)F)c1)S(=O)(=O)c1ccc(Cl)c([N+](=O)[O-])c1)NCc1ccccc1	14.0	0.548	63.5*	.	-6.7
C/C(CCc1ccc2c(c1)OCO2)=N\N=C(/N)SC1CC(=O)N(c2ccc(Cl)cc2)C1=O (stereo not given)	-179.1	-0.752	2.9	.	65.2*
COCCOC(=O)c1c(C)oc2ccc(NS(=O)(=O)c3ccccc3)cc12	-29.8	-0.0257	7.9	.	22.4
O=C(CN1CCCC1)N/N=C/c1ccc(-c2cccc(Cl)c2)o1	-9.2	-0.551	100.5*	.	2.0
COc1ccc(CC(=O)Nc2c3c(nn2-c2cccc(C)c2C)CS(=O)C3)cc1OC (stereo not given)	11.1	-1.36	-4.1	.	13.6
CC(=O)Nc1ccc(Oc2sc(C(=O)c3ccccc3)c(N)c2C#N)cc1	16.1	-1.43	97.5*	.	-8.1
Cc1ccc(C(OC(=O)c2ccco2)C(=O)NCc2cccs2)cc1 (stereo not given)	0.1	-0.128	55.9*	0.953	-2.5
CC1=C/C(=N\NC(=O)c2ccccc2)CC1	-5.7	0.0948	-3.3	-0.0153	-25.8
O=c1cc(Nc2ccc3c(c2)OCCO3)[nH]c(=O)n1-c1ccc(Br)cc1	-12.9	.	-8.1	0.993	-1.7
C/C(=N\OCC(=O)Nc1ccccc1Br)c1cccs1	0.1	-0.0174	-3.2	-0.539	-3.3
COc1cccc(C(=O)C2CCCN(Cc3cccn3-c3ccccn3)C2)c1 (stereo not given)	-16.5	1.07	48.7	-1.06	13.2
CC1CCCN(C2=C(NS(=O)(=O)c3ccc(Cl)cc3)C(=O)c3ccccc3C2=O)C1 (stereo not given)	-3.7	-0.265	56.2*	.	15.2
CN(Cc1nc(-c2cnccn2)no1)Cc1n[nH]c2c1CCCC2	45.7	0.553	-4.9	1.33	7.1
SMILES	m-calpain inh	Cl transport mod	Lmaj promast	ROMK primary	WT yeast gro inh
CCCOC(=O)c1ccc(NC(=O)CSC2=Nc3ccccc3C3CC=NN23)cc1 (stereo not given)	-49.4	0.728	98.3*	0.675	-3.8
CN(Cc1cn(C)nc1-c1ccc(Oc2ccccc2)cc1)Cc1cnc2ccccn12	-7.6	0.339	78.1*	-1.39	47.4
Cc1ccc(N(C(C)C(=O)N2CCOCC2)S(C)(=O)=O)cc1C (stereo not given)	-15.5	-0.0866	-4.2	.	-9.3
CCOC(=O)C1CCN(CCC(=O)Nc2ccccc2Cl)CC1	-8.3	0.0928	77.7*	.	-7.4
COc1cccc(CNc2ccc(F)c([N+](=O)[O-])c2)c1O	83.6*	0.149	0.2	-1.19	-0.9
CC1=C(C(=O)OCC2CCCO2)C(c2ccc(C)o2)C2=C(CC(c3ccc(N(C)C)cc3)CC2=O)N1 (stereo not given)	99.3*	0.235	84.7*	-1.23	-6.3
C[n+]1c2n(c3ccccc31)N=C(c1ccc(Cl)cc1)CS2	20.8	.	85.6*	.	21.1
Cc1cc(Cl)c(OCCN2C(=O)NC(C)(C)C2=O)c(Br)c1	-14.9	.	63.1*	.	-2.6
O=C(OCCCN1CCCC1)C1(c2ccccc2)CCCC1	7.8	0.633	99.8*	0.0227	6.9
COC(=O)c1ccc(NC(=O)COc2ccc(C3C(C#N)=C(N)Oc4c3ccc3ccccc43)cc2OC)cc1 (stereo not given)	-119.3	.	94.8*	.	-9.6
Cc1ccccc1-c1nc2ccccc2c(=O)n1/N=C/c1ccccc1[N+](=O)[O-]	18.5	.	13.5	-0.47	-2.3
CCOc1ncccc1C(=O)NCC1COc2ccccc2O1 (stereo not given)	-14.8	-0.1	-0.8	-0.0073	-2.5
COc1ccc(CC(=O)Nc2cccc(-c3nnc(-c4ccco4)o3)c2)cc1	-31.5	-0.284	61.1*	-0.244	2.8
CSc1cccc(CN2CCN(Cc3ccccc3)C(CCO)C2)c1 (stereo not given)	15.3	0.554	83.8*	-0.0432	-12.1
COc1cc2c3nnc(-c4ccc(F)cc4)c-3cn(Cc3ccccc3F)c2cc1OC	14.5	i	-3.6	-3.95*	-54.4
Cc1cccc(N(C(=O)CCC(=O)Nc2cc(C)on2)C(C(=O)NC2CCCC2)c2ccc(C)o2)c1 (stereo not given)	10.2	0.484	88.9*	-0.315	23.0
CCc1ccccc1NC(=O)Cn1nnc(-c2cccnc2)n1	30.4	.	-3.5	0.754	0.1
O=C1CSC(c2ccccc2F)N1c1cc(Cl)ccc1O (stereo not given)	21.4	0.103	1.4	.	-2.8
OCCNCCCOc1ccc(Cl)cc1Br	12.6	0.381	86.7*	.	3.6
CCCc1c(C)[nH]c2ccc(NC(C)=O)cc2c1=O	-22.7	-0.564	-0.8	.	69.2*
COc1ccc(OCCC(=O)NC2=NCCS2)cc1	-18.7	-0.836	-1.2	.	-9.5
CC(=O)c1ccc(Nc2c3c(nc4ccccc24)CCCC3)cc1	0.4	-2.16	.	.	.
O=C(CSc1ncn[nH]1)CSc1ncn[nH]1	-26.7	-0.153	-3.1	1.07	-13.9
O=C(c1ccc(N2CCCCC2)c([N+](=O)[O-])c1)N1CCOCC1	21.9	-0.481	-7.5	-0.0576	-12.8
O=S(=O)(c1ccccc1)N1CCC(O)(CSc2ccc(F)cc2)CC1	-1.7	-1.57	4.1	-1.85	-7.0
SMILES	m-calpain inh	Cl transport mod	Lmaj promast	ROMK primary	WT yeast gro inh
O=C1COc2ccccc2N1Cc1ccccc1Cl	-6.4	-0.489	-1.6	.	3.6
Cc1occc(=O)c1OC(=O)Nc1ccc(Cl)c(Cl)c1	23.4	0.622	-1.6	0.413	79.9*
COc1ccc(OC)c(C(=O)Cn2nnc(-c3ccc(N4CCOCC4)cc3)n2)c1	-75.9	.	.	.	.
O=C(C1=C(O)C(=O)N(c2ncccn2)C1c1ccc(F)cc1)c1ccco1 (stereo not given)	-11.6	-0.193	.	-1.09	.
CCOc1cccc(/C=N/NC(=O)c2cc(-c3cccn3C)n[nH]2)c1O	-88.4	-1.18	98.2*	-0.319	-5.5
O=C(/C=C/c1ccc([N+](=O)[O-])cc1)c1cccnc1	-5.5	0.0312	94.7*	.	-17.5

Assay outcomes from PubChem BioAssay.
